# Sampled rows, rich in hits. Any-hit rate of the full collection: about 2.3%.
# TRPM1 prom inh: inhibitors of MITF-driven TRPM1 promoter in melanoma cells; SK-MEL-5 TRPM1 promoter luciferase, 24 h; inhibition, % at 12.5 µM; 0.83% of 330,000 active;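 active means mean inhibition across replicates of 60% or more, whatever share of single replicates reaches that level; inconclusive means some that reach 60%, reason not given; inactive means mean inhibition across replicates below 60%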
# Shn3 3UTR inh: reduces Shn3 3'UTR luciferase signal in osteoblasts | Clone20 osteoblast Shn3 3'UTR firefly luciferase, 24 h | inhibition, % at 12.5 µM | 0.52% of 360,000 active;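 active means mean inhibition of at least 75% with every replicate also reaching 75%; inconclusive means mean inhibition at least 75% but some replicate below; inactive means mean inhibition below 75%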;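 further: 0% = median of neutral control wells and 100% = pilot-screen positive control compound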
# LMP1 NFkB inh: reduces LMP1-driven NF-kappaB luciferase signal | LMP1-induced NF-kappaB luciferase reporter cells, luminescence | inhibition, % at 12.5 µM | 0.69% of 350,000 active; in the data active means inhibition above about 41%; inconclusive means no clear call, values can overlap the other calls;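 further: 0% = neutral control wells and 100% = reference inhibitor control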
# Jurkat NFkB inh: inhibitors of the PMA/ionomycin-induced NF-kB reporter in Jurkat cells; inhibition, % at 4 µM; PMA/ionomycin-induced NF-kB luciferase reporter, luminescence; AID 435003; 0.53% of 330,000 active; in the data active means inhibition above about 50%
# Gli-Sufu antag: blocks Gli-Sufu signaling in a luciferase reporter | AID 588413 | 0.74% of 340,000 active | Sufu-KO-LIGHT fibroblasts, Gli luciferase reporter luminescence | inhibition, % at 5 µM;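 active means inhibition above about 55%, limit read from the data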;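 further: 0% = DMSO-treated cells and 100% = wells with medium but no cells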
# 697 NFkB inh: lowers PMA/ionomycin-induced NF-kB signal in 697 B cells | AID 435022 | 697 B-cell NF-kB luciferase reporter, 16 h | 0.33% of 330,000 active | inhibition, % at 4 µM; in the data active means inhibition above about 35%
# Jurkat NFkB conf: inhibitors of the PMA/ionomycin-induced NF-kB reporter in Jurkat cells, retest; shares compounds with Jurkat NFkB inh; Jurkat NF-kB luciferase, 16 h; inhibition, % at 4 µM; 27% of 2,700 active; AID 435020;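 active means inhibition reaching about 45% at 4 µM in either replicate, limit read from the data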;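 further: plate controls were PMA/ionomycin stimulated DMSO wells for no effect and unstimulated DMSO wells for full effect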
# * marks the source's active call; other numbers are inactive results; ? = inconclusive; . = no result shown.
SMILES,TRPM1 prom inh,Shn3 3UTR inh,LMP1 NFkB inh,Jurkat NFkB inh,Gli-Sufu antag,697 NFkB inh,others
N#CC1c2ccccc2-n2nncc2CN1Cc1cc(Cl)cc(Cl)c1 (centres undefined),97*,81,62*,.,25,.,
Cc1cccc(C)c1-n1nnnc1C(c1cc2ccccc2o1)N1CCC(n2c(=O)[nH]c3ccccc32)CC1 (centres undefined),.,96*,.,.,.,.,
ClCCN(CCCl)c1ccc(-n2cnc3c(Cl)ncnc32)cc1,84*,20,23,.,14,.,
CCCc1c(C)nc(SCC(=O)C(C)(C)C)nc1OC(=O)N(C)C,9,13,4,5,10,5,
O=C(Cc1ccccc1)N1CCN(Cc2c[nH]c3ccccc23)CC1,11,2,1,1,8,12,
CC(C)CNP(=S)(c1ccccc1)C(C)(C)C (centres undefined),13,-7,-16,8,6,18,
CC1=CC(=C2C(=O)NC(=O)NC2=O)C=C(C(F)(F)F)N1Cc1ccccc1,10,8,4,14,-3,-8,
Cc1ccc(-c2cc(-c3ccccc3)cc(-c3ccccc3)[n+]2-c2ccccc2)cc1,103*,98*,32,54*,90*,-12,Jurkat NFkB conf=31
COc1ccc(CN2Cc3cnnn3-c3ccccc3C2c2ccccc2)cc1 (centres undefined),1,0,-11,.,-4,.,
O=[N+]([O-])c1cccnc1N1CCCNCC1,-11,12,0,5,4,13,
O=C1CC23c4ccccc4N4C(=O)CC5OCC=C6CN1C2CC6C5C43 (centres undefined),2,-4,32,.,-19,.,
CC(C)(C)C(=O)N1Cc2cc(-c3cccc(F)c3)ccc2-n2nncc2C1,.,-10,.,.,.,.,
Clc1ccc(C(Cl)(Cl)Cl)c(Cl)c1,9,15,2,17,6,22,
Brc1ccccc1CNCCc1ccc2c(c1)OCO2,-4,-1,3,11,-6,-21,
COc1ccc(CN2CCN(C(=O)COc3cccc(C)c3)CC2)c(OC)c1,-5,10,1,.,-11,.,
CC1=CC(=C2C(=O)NC(=S)NC2=O)C=C(C(F)(F)F)N1CCc1ccccc1,.,.,.,50*,.,-54,Jurkat NFkB conf=14
c1ccc(CCCN2CCN(CCOC(c3ccccc3)c3ccccc3)CC2)cc1,-23,-5,82*,-10,9,-31,
O=C(Nc1ccc(C(F)(F)F)cc1)c1cccn(Cc2ccc3c(c2)OC(F)(F)O3)c1=O,4,-2,-7,54*,5,0,Jurkat NFkB conf=46
O=C1Nc2ccccc2/C1=C/c1cnc[nH]1,17,-5,-1,-21,-6,-36,
COC1CCC(OC2CC(C3(C)CCC4(CC(O)C(C)C(C(C)/C=C(\C)C(=O)C(C)CC(C)C(=O)O)O4)O3)OC3(OC(C4OC(O)(CO)C(C)CC4C)CC3C)C2C)OC1C (centres undefined),84*,79,-10,.,77*,.,
O=C1NC(=O)N(c2ccccc2)C(=O)/C1=C\C=C\c1ccccc1,74*,61,-38,17,10,-96,
Cc1cc(C)cc(N2C(=O)NC(=O)/C(=C\C=C\c3ccco3)C2=O)c1,94*,52,-30,.,6,.,
Cc1ccc(-c2cc(-c3ccc(C)cc3)[n+](-c3ccccc3)c(-c3ccc(C)cc3)c2)cc1,102*,94*,45*,97*,91*,-45,Jurkat NFkB conf=86*
O=C1CC(=O)N(c2ccc(Cl)cc2)C(=O)N1,12,16,64*,6,24,3,
Cc1nc2ccccc2c(=O)n1-c1cc([N+](=O)[O-])cc([N+](=O)[O-])c1,45,10,4,-12,24,3,
SMILES,TRPM1 prom inh,Shn3 3UTR inh,LMP1 NFkB inh,Jurkat NFkB inh,Gli-Sufu antag,697 NFkB inh,others
CC1=CC(=C2C(=O)NC(=S)NC2=O)C=C(C(F)(F)F)N1Cc1ccccc1,21,38,13,70*,13,4,Jurkat NFkB conf=8
CC1=Nc2cc(C(=O)N3CCC4(CC3)OCCO4)ccc2Sc2ccc(Cl)cc21,13,7,-1,8,-2,-5,
COc1cc2c(cc1O)[C@@H]1Cc3ccc(OC)c(O)c3CN1CC2,17,5,11,58*,-3,8,Jurkat NFkB conf=27
COc1cccc(C(c2nnnn2-c2ccc3c(c2)OCCO3)N2CCC(n3c(=O)[nH]c4ccccc43)CC2)c1OC (centres undefined),.,87*,.,.,.,.,
O=P(Oc1ccccc1)(Oc1ccccc1)C(Nc1ccccc1)c1ccccc1 (centres undefined),-18,17,-8,-15,6,-1,
O=C(NCCCn1ccnc1)C(Cl)(Cl)Cl,-9,7,-2,-5,24,2,
CN(C)c1ccc(-[n+]2c(-c3ccccc3)cc(-c3ccccc3)cc2-c2ccccc2)cc1,92*,94*,34,99*,90*,-28,Jurkat NFkB conf=62*
CC(=O)[C@H]1CCC2C3CC[C@H]4C[C@@H](O)CC[C@]4(C)C3CC[C@@]21C (some centres undefined),0,11,1,-11,7,4,
Fc1ccc(C(OCCN2CCN(CCCc3ccccc3)CC2)c2ccc(F)cc2)cc1,42,87*,30,17,5,-2,
Cc1cccc2c1N(N=O)CCC2,-2,20,-5,-1,8,8,
CC(=O)O[C@H]1CCC2C3CC[C@H]4[C@@H](O)[C@H](O)CC[C@]4(C)C3CC[C@@]21C (some centres undefined),5,96*,1,.,7,.,
CCN(CC)C(=O)c1ccc(NC(=O)Nc2ccccc2F)cc1,30,17,51*,-109,-32,-76,
O=c1[nH]c(=O)n(CC2CCCO2)c(O)c1/C=C1\C=Nc2ccccc21 (centres undefined),4,-23,-11,-5,8,-2,
Cc1nc2ccc(Br)cc2c(=O)n1-c1ccc([N+](=O)[O-])c(C(F)(F)F)c1,2,-4,11,-10,9,6,
CN1Cc2cnnn2-c2ccccc2C1C#N (centres undefined),4,-9,-9,.,-19,.,
Nc1ccc(CCN2CCN(c3cccc(C(F)(F)F)c3)CC2)cc1,2,1,-22,60*,1,-11,Jurkat NFkB conf=13
O=C(C(=O)N1CCOCC1)c1cn(CCCOc2ccccc2)c2ccccc12,0,11,1,11,-11,15,
CCN(CC)C(=O)c1ccc(NC(=O)CCCSc2ccccc2)cc1,-3,10,-4,-8,-15,20,
COc1ccc(NC(=O)c2cn(CCC#N)nc2-c2ccccc2)cc1,12,-1,2,-9,-2,7,
COc1ccc(CN2Cc3cnnn3-c3ccccc3C2C#N)cc1 (centres undefined),98*,-21,15,.,-6,.,
